Test results taken from PubChem BioAssay (NCATS).
Results filed as inconclusive are left out. This is one part of the list. Calls of active or inactive are those of the source. Unless noted, calls follow the shape of the dose curve; as a rule, active = well fitted curve in the direction sought with a large enough effect; inconclusive = small, poorly fitted or top-dose-only effect, or another doubt; inactive = no such curve, though single readings can be large; an effect the other way counts as inactive or inconclusive.

Experiments:
[1] = Cytometric Cell-Based qHTS for Inhibitors of the mTORC1 Signaling Pathway in MEF (Tsc2-/-, p53-/-) Cells (AID 2660);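 also: percent of cells above a phospho-rpS6 to PI ratio cutoff in each well; series mostly up to about 38 µM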
How it was run: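 Tsc2-/-, p53-/- MEFs (empty vector) exposed to compound 24 h at 37 C, fixed, stained with Alexa-488 anti-phospho-rpS6 Ser235/236 and propidium iodide. Acumen laser scanning; phospho-S6/PI ratio thresholded against 7.5 nM rapamycin, reported as % positive cells.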

[2] = High Content Imaging Cell-Based qHTS for Inhibitors of the mTORC1 Signaling Pathway in MEF (Tsc2-/-, p53-/-) Cells (AID 2666);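 also: percent of cells scored positive for phospho-rpS6 Ser235/236 immunostaining by imaging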
How it was run: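 Read-out: % positive cells per well, with thresholds from highest- and lowest-signal wells, based on phospho-rpS6 (Ser235/236) intensity normalized to Hoechst nuclear stain. Cells: Tsc2-/-, p53-/- MEFs carrying empty vector; compound 24 hrs, 37 degree Celsius.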

[3] = High Content Imaging Cell-Based qHTS for Inhibitors of the mTORC1 Signaling Pathway in MEF Cells (AID 2667);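 also: Tsc2-/- p53-/- MEFs stably re-expressing wild-type Tsc2 exposed 24 h; series mostly up to about 38 µM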
How it was run: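 MEF (Tsc2-/-, p53-/-, WT Tsc2 re-expressed); cpd 24 h, 37 °C; PFA fix; Alexa-488 anti-p-rpS6 Ser235/236, PI, Hoechst; IN Cell imaging; Hoechst/Alexa-488 intensity ratio; % active cells, thresholds set from rapamycin and DMSO wells.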

[4] = Cytometry Cell-Based qHTS for Inhibitors of the mTORC1 Signaling Pathway in MEF cells (AID 2668);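 also: Tsc2-/- p53-/- mouse embryonic fibroblasts stably re-expressing wild-type Tsc2; percent cells positive for phospho-rpS6 Ser235/236 relative to propidium iodide stain; series mostly up to about 38 µM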
How it was run: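 Phospho-rpS6 (Ser235/236) immunofluorescence over PI signal, scored as % positive cells using thresholds from 7.5 nM rapamycin and DMSO wells, after 24 h compound exposure of WT-Tsc2-rescued Tsc2-/-, p53-/- MEFs. PI cell count recorded for viability.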

[5] = Validation screen for small molecules that induce DNA re-replication in MCF 10A normal breast cells (AID 463097); also: nearly all actives have a fitted effect of over 60% in size; also: potency is read from the fitted curve at half-maximal effect
How it was run: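 Read-out is Hoechst total nuclear intensity by fluorescence scanning imager, flagging increased high-DNA-content nuclei. Compounds were incubated with MCF 10A cells for 48 hr (37 C, 5% CO2) before 40 min staining.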

[6] = biological target: Ubiquitin carboxyl-terminal hydrolase 2 (Homo sapiens) (UniProt O75604); assay: qHTS Validation Assay for Inhibitors of Ubiquitin-specific Protease USP2a Using CHOP2 as the Reporter (AID 463106)
How it was run: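 USP2 core (10nM final) was preincubated with compound for 30min at RT in 20mM Tris-HCl pH 8.0, 2mM CaCl2, 2mM beta-mercaptoethanol, 0.05% CHAPS. Ub-CHOP2 and reporter substrate (25nM each) were added, and fluorescence (Ex 485/Em 531nm) was read after 60min.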

[7] = biological target: DNA polymerase III PolC-type (Bacillus subtilis (strain 168)) (UniProt P13267); assay: qHTS Validation Assay for the Inhibitors of DNA Replication in Gram-Positive Bacteria (AID 485295);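 also: reconstituted holoenzyme with PolC plus beta clamp SSB and primase; PicoGreen fluorescence of double-stranded DNA made on primed circular M13 template; series mostly up to about 57 µM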
How it was run: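 Double-stranded DNA product detected by PicoGreen fluorescence after EDTA quench. Compound incubated with B. subtilis holoenzyme (PolC, beta subunit, SSB, primase) before substrate addition; primed replication of M13Gori with dNTPs and NTPs at room temperature; DMSO defines 0% inhibition.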

[8] = biological target: Tumor susceptibility gene 101 protein (Homo sapiens) (UniProt Q99816); assay: qHTS Validation Assay for Iinhibitors of HIV-1 Budding by Blocking the Interaction of PTAP/TSG101 (AID 485342; calls by dose curve)
How it was run: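 Fluorescence polarization of 50 nM FITC-PTAP peptide bound to 10 uM Tsg101 binding domain was read after 20 min room-temperature incubation with compounds, in 10 mM HEPES pH 7.5, 0.15 M NaCl, 0.01% Tween 20.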

[9] = biological target: DNA repair nuclease/redox regulator APEX1 (Homo sapiens) (UniProt P27695); assay: Confirmation qHTS Assay for Inhibitors of the Human Apurinic/apyrimidinic Endonuclease 1 (APE1) (AID 2572);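 also: fluorescence gain from purified APE1 cutting a TAMRA/BHQ-2 THF abasic duplex; nearly all actives have a fitted effect of over 30% in size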
How it was run: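 No-enzyme wells served as negative control, enzyme-only wells as full activity. APE1 with compound for 15 min RT; 50 nM final fluorophore/quencher abasic duplex started the reaction; read 3 minus read 1 at 525/598 nm.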

[10] = qHTS Validation Assay to Find Inhibitors of Chronic Active B-Cell Receptor Signaling (AID 485345; active = well fitted curve in the direction sought with a large enough effect in the main read-out, with a control signal flat, not every such curve was filed as active)
How it was run: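 TMD8 ABC-DLBCL cells with dox-inducible green luciferase–IκBα fusion and red native luciferase; compounds 46 uM–3 nM, 4 h at 37C with doxycycline in 0.5% FBS IMDM. Green/red ratio normalized to basal and 10 uM MG-132.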

Measured: Potency

Sequence of DNA polymerase III PolC-type (Bacillus subtilis (strain 168)) (P13267 whole entry, looked up): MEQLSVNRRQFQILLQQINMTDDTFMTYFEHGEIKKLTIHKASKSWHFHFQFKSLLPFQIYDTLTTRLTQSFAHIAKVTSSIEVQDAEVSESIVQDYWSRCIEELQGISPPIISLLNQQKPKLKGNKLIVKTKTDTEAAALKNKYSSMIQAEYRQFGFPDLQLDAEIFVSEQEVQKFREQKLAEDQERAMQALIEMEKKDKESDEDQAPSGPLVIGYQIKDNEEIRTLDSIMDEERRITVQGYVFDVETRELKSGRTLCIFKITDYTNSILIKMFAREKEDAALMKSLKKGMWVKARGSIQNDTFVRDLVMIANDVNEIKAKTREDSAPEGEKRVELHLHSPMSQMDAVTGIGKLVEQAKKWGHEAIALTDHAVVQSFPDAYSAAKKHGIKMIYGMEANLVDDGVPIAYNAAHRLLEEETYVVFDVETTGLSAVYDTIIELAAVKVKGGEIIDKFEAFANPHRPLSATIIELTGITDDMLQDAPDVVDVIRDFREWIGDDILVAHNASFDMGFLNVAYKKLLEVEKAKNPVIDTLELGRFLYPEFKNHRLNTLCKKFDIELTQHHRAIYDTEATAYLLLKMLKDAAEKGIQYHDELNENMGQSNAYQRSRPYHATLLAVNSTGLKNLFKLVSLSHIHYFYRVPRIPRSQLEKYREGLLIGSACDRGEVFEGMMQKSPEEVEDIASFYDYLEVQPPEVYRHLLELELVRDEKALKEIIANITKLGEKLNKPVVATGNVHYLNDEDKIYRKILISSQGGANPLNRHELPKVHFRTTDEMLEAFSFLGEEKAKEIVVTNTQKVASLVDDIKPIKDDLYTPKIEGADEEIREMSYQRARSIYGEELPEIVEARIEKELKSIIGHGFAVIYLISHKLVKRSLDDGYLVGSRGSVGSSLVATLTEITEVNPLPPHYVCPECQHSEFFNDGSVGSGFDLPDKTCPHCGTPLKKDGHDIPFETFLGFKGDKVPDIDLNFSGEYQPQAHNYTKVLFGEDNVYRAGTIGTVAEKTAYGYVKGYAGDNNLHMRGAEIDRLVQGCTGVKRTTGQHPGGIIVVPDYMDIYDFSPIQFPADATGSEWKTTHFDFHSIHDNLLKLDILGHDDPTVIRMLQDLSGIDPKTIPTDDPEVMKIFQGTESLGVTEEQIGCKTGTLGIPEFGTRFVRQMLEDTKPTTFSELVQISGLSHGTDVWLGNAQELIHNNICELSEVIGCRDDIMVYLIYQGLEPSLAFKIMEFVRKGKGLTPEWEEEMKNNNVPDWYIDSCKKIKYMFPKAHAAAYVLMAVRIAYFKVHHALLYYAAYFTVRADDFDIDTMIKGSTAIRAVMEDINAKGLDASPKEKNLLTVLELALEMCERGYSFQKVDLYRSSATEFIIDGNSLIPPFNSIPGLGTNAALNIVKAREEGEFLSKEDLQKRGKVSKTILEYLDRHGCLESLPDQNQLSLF
Sequence of Ubiquitin carboxyl-terminal hydrolase 2 (Homo sapiens) (O75604 whole entry, looked up): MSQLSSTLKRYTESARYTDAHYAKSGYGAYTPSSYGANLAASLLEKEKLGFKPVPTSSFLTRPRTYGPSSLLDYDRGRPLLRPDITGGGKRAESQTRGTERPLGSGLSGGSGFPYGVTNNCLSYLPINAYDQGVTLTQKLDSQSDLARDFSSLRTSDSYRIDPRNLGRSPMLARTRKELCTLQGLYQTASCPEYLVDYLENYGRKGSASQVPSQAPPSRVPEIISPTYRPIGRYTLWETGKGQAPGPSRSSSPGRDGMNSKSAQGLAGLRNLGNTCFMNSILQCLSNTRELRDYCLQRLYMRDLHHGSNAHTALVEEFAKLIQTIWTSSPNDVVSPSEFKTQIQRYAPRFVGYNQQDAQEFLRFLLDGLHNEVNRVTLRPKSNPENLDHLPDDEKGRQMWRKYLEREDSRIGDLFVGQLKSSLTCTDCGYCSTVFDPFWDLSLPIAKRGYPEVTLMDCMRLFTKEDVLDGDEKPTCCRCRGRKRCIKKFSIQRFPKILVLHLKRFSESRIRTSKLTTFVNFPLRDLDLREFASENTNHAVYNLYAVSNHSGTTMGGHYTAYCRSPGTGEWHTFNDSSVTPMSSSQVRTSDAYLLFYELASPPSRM
Sequence of Tumor susceptibility gene 101 protein (Homo sapiens) (Q99816 whole entry, looked up, the tested form may be a part): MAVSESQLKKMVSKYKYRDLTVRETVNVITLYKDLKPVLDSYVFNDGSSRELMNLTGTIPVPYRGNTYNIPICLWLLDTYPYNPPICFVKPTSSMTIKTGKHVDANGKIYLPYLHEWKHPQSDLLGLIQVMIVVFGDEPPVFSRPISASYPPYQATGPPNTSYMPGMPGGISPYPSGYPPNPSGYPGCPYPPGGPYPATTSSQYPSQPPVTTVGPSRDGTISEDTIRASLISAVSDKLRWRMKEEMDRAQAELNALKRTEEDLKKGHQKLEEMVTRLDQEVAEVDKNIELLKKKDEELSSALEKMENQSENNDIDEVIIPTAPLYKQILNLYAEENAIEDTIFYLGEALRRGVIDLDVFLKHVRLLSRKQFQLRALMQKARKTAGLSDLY
Sequence of DNA repair nuclease/redox regulator APEX1 (Homo sapiens) (P27695 whole entry, looked up): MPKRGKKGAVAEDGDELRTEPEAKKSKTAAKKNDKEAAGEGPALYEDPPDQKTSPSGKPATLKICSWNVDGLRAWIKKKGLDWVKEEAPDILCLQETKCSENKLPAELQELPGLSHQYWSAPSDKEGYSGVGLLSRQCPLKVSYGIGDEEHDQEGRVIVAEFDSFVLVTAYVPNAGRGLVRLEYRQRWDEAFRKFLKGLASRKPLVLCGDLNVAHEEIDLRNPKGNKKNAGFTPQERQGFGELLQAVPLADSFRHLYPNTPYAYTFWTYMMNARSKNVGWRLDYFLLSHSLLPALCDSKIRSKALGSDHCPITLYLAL

O=c1[nH]c2cc(Cl)ccc2c(O)c1-c1ccc(Oc2ccccc2)cc1
inactive: [1] | [2] | [3] | [4] | [5] | [6] | [7] | [8]

NC1CCN(O)C1=O (configuration not stated)
inactive: [9] | [1] | [2] | [3] | [4] | [5] | [6] | [7] | [8] | [10]

CSC(=N)N
inactive: [1] | [2] | [3] | [4] | [5] | [6] | [7] | [8] | [10]

C[C@@H](NCCc1ccc(O)cc1)[C@@H](O)c1ccc(O)cc1
inactive: [1] | [2] | [3] | [4] | [5] | [6] | [7] | [8] | [10]

C[C@H](O)C(=O)C1=Nc2c(nc(N)[nH]c2=O)NC1
inactive: [1] | [2] | [3] | [4] | [5] | [6] | [7] | [8] | [10]

CC(=O)NCCc1c[nH]c2ccc(O)cc12
inactive: [1] | [2] | [3] | [4] | [5] | [6] | [7] | [8] | [10]

CC1CCN(CC[C@H]2CCCN2S(=O)(=O)c2cccc(O)c2)CC1
inactive: [1] | [2] | [3] | [4] | [5] | [6] | [7] | [8] | [10]

C#CCn1c(=O)c2c(ncn2C)n(C)c1=O
inactive: [1] | [2] | [3] | [4] | [5] | [6] | [7] | [8]

O=C(O)[C@H]1NCCC[C@H]1C(=O)O
inactive: [1] | [2] | [3] | [4] | [5] | [6] | [7] | [8] | [10]

COc1cc(C(O)CO)ccc1O (configuration not stated)
inactive: [1] | [2] | [3] | [4] | [5] | [6] | [7] | [8] | [10]

NC(=Nc1ccccc1)NC(=O)c1nc(Cl)c(N)nc1N
active: [5] 14.1 µM
inactive: [1] | [2] | [3] | [4] | [6] | [7] | [8]

NS(=O)(=O)c1cccc2c1c([N+](=O)[O-])cc1nc(O)c(O)nc12
inactive: [1] | [2] | [3] | [4] | [5] | [6] | [7] | [8]

N#Cc1cc2nc(O)c(O)nc2cc1[N+](=O)[O-]
inactive: [1] | [2] | [3] | [4] | [5] | [6] | [7] | [8] | [10]

Cn1c(=O)[nH]c2ncn(C)c2c1=O
inactive: [1] | [2] | [3] | [4] | [5] | [6] | [7] | [8] | [10]

Cc1ccc2c(c1)C(N1CCN(C)CC1)=Nc1cccnc1N2
inactive: [1] | [2] | [3] | [4] | [5] | [6] | [7] | [8]

Cc1ccc([N+](=O)[O-])cc1S(=O)(=O)N(C)C
inactive: [1] | [2] | [3] | [4] | [5] | [6] | [7] | [8]

NC(N)=[N+]1CCc2ccccc2C1
inactive: [1] | [2] | [3] | [4] | [5] | [6] | [7] | [8] | [10]

O=c1[nH]c2ccccc2c2ccccc12
inactive: [1] | [2] | [3] | [4] | [5] | [6] | [7] | [8]

O=C(O)/C=C/c1ccc(O)c(O)c1
inactive: [1] | [2] | [3] | [4] | [5] | [6] | [7] | [8] | [10]

O=[N+]([O-])c1cccc2cn[nH]c12
inactive: [1] | [2] | [3] | [4] | [5] | [6] | [7] | [8] | [10]

NOCC(=O)O
inactive: [1] | [2] | [3] | [4] | [5] | [6] | [7] | [8] | [10]

N[C@@H](CCC(=O)N[C@H](CSN=O)C(=O)NCC(=O)O)C(=O)O
inactive: [1] | [2] | [3] | [4] | [5] | [6] | [7] | [8] | [10]

NCC(O)c1ccc(O)c(O)c1 (configuration not stated)
inactive: [1] | [2] | [3] | [4] | [5] | [6] | [7] | [8] | [10]

COc1cc(N)c(Cl)cc1C(=O)OCCN1CCCCC1
inactive: [1] | [2] | [3] | [4] | [5] | [6] | [7] | [8] | [10]

O=C(O)C1=CCCNC1
inactive: [1] | [2] | [3] | [4] | [5] | [6] | [7] | [8] | [10]

CCCCS(=N)(=O)CC[C@H](N)C(=O)O (some centres not stated)
inactive: [1] | [2] | [3] | [4] | [5] | [6] | [7] | [8] | [10]

CC(C)(C)NCC(O)COc1cccc2[nH]c(=O)[nH]c12 (configuration not stated)
inactive: [1] | [2] | [3] | [4] | [5] | [6] | [7] | [8] | [10]
